# Reference: the supplement of paper PMC12340641
# The full ranking holds about 1,000 compounds; the median of “relative growth recovery (pomalidomide 10 uM = 100%, DMSO = 0%)” is about -1.6, and the highest 2% start at about 21. Only a selection was taken, and the highest values are over-represented in it overall.
# System: HEK293FT dCK*-IKZF1
# Assay: relative growth recovery (pomalidomide 10 uM = 100%, DMSO = 0%); higher = more growth rescue (IKZF1 fusion degradation)
# Details: compound concentration: 5 uM; AraC concentration: 0.3 uM; overnight pretreatment + 4 days AraC
# Experimental: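 Growth recovery screen of the molecular-glue-like (Specs) library. HEK293FT cells expressing a dCK*-IKZF1 fusion (primary) or dCK* alone (counter) were pretreated overnight with compound at 5 uM, then given 0.3 uM AraC for 4 days. Hoechst nuclei were counted by imaging. Primary: normalised to pomalidomide (100%) and DMSO (0%), mean of 2 replicates. Counter: normalised to no-AraC (100%) and AraC+DMSO (0%), single replicate.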
row,Compound,relative growth recovery
1,O=C(O)CN1CCN(c2cccc3c2C(=O)N(C2CCC(=O)NC2=O)C3=O)CC1 (centres undefined),0.995%
2,CN1CCN(CC(=O)N2CCC(c3cccc(Nc4ncc(-c5ccccc5)s4)n3)CC2)CC1,-17.9%
3,Cc1cnc(Nc2cccc(C3CN(C(=O)C4CCCC4)CCO3)n2)s1 (centres undefined),-12.3%
4,Cc1ccnc(NS(=O)(=O)c2ccc(NC(=O)c3cccs3)cc2)n1,3.83%
5,O=C(CCn1ncc2c1CCCC2)N1CCOC(c2cccc(Nc3nccs3)n2)C1 (centres undefined),14.7%
6,CC(=O)Nc1cccc(-c2csc(Nc3cccc(C)n3)n2)c1,5.18%
7,COCCC(=O)N1CCC(c2cccc(Nc3ncc(C)s3)n2)CC1,-3.65%
8,CC(=O)Nc1ccc(-c2csc(Nc3ccccn3)n2)cc1,2.7%
9,Cc1ccnc(NS(=O)(=O)c2ccc(NC(=O)C34CC5CC(CC(C5)C3)C4)cc2)n1,-6.07%
10,Cc1cc(NS(=O)(=O)c2ccc(NC(=O)c3cccnc3)cc2)nc(C)n1,1.28%
11,Nc1ccc(Oc2ccc3c(c2)C(=O)N(c2ccccc2)C3=O)cc1,2.54%
12,CCCc1cnc(Nc2cccc(C3CCN(C(=O)C4CCCCN4C(=O)CN(C)C)CC3)n2)s1 (centres undefined),-2.86%
13,Cc1cnc(C(=O)N2CCCC2c2cccc(Nc3nc(C)c(C)s3)n2)cn1 (centres undefined),4.79%
14,O=C(C1CCCCC1)N1CCOC(c2cccc(Nc3ncc(Cc4ccccc4)s3)n2)C1 (centres undefined),2.33%
15,O=C(O)CCCNc1cccc2c1C(=O)N(C1CCC(=O)NC1=O)C2=O (centres undefined),3.32%
16,Cc1ccc2[nH]nc(C(=O)N3CCCC3c3cccc(Nc4nc(C)cs4)n3)c2c1 (centres undefined),-0.105%
17,CCCc1cnc(Nc2cccc(C3(CO)CCN(C(=O)C4CCCCC4)CC3)n2)s1,-17%
18,Cc1csc(Nc2cccc(C3CCN(CC(=O)NCc4ccccn4)CC3)n2)n1,-8.2%
19,CS(=O)(=O)NCC(=O)N1CCC(c2cccc(Nc3ncc(-c4ccccc4)s3)n2)CC1,-20.5%
20,Cc1csc(Nc2cccc(C3CCCN3C(=O)CCOc3ccccc3C)n2)n1 (centres undefined),11.5%
21,O=C(O)COCCOCCNc1cc2c(cc1F)C(=O)N(C1CCC(=O)NC1=O)C2=O (centres undefined),-7.7%
22,O=C(CSc1nc2cc(Cl)ccc2[nH]1)Nc1ncccn1,-1.69%

row,Compound,relative growth recovery
1,CC(C)Cc1nc2ccccc2n1CC(=O)N1CCC(Cc2cccc(Nc3nccs3)n2)CC1,-1.89%
2,Cc1cc(C)nc(NS(=O)(=O)c2ccc(NC(=O)CSc3nc4c(cc3C#N)CCC4)cc2)n1,-6.17%
3,Cc1cnc(Nc2cccc(C3CN(C(=O)C4CC4c4ccc(Cl)cc4)CCO3)n2)s1 (centres undefined),28.4%
4,Cc1cnc(Nc2cccc(C3CCN(C(=O)C4(NC(=O)C(C)(C)C)CCCCC4)CC3)n2)s1,-12.6%
5,Cc1cnc(Nc2cccc(C3CCCN3C(=O)c3nccc4ccccc34)n2)s1 (centres undefined),2.39%
6,Cc1cnc(Nc2cccc(C3CN(C(=O)CCC4CCCCC4)CCO3)n2)s1 (centres undefined),7.2%
7,COc1ccc(NC(=O)CN2CCC(c3cccc(Nc4ncc(C)s4)n3)CC2)cc1,-11%
8,Cc1csc(Nc2cccc(C3CN(CC(=O)NCc4ccccn4)CCO3)n2)n1 (centres undefined),8.57%
9,Cc1cnc(Nc2cccc(C3CCN(CC(=O)Nc4c(F)cccc4F)CC3)n2)s1,-13.4%
10,Cc1csc(Nc2cccc(C3CCCN3C(=O)c3ccc4[nH]c(C(C)C)nc4c3)n2)n1 (centres undefined),36.3%
11,CC(=O)Nc1ccc(S(=O)(=O)Nc2cc(C)nc(C)n2)cc1,-1.14%
12,Cc1csc(Nc2cccc(C3CCCN3C(=O)Cc3ccc(F)cc3)n2)n1 (centres undefined),3.22%
13,Cc1cnc(Nc2cccc(C3CCCN3C(=O)CCCc3ccc(F)cc3)n2)s1 (centres undefined),0.955%
14,C[C@@H](N)C(=O)N1CCC(CO)(c2cccc(Nc3ncc(-c4ccccc4)s3)n2)CC1,-18.2%
15,COc1ccccc1CCC(=O)N1CCC(c2cccc(Nc3ncc(C)s3)n2)CC1,19%
16,Cc1cnc(NC(=O)CN2CCC(c3cccc(Nc4nc(C)c(C)s4)n3)CC2)s1,30.3%
17,COc1cc(NS(=O)(=O)c2ccc(NC(=O)CCl)cc2)nc(OC)n1,-5.68%
18,Cn1cc(/C=C/C(=O)N2CCC(c3cc4ccccc4c(Nc4nccs4)n3)CC2)cn1,-18.7%
19,Cc1cc(C)nc(NS(=O)(=O)c2ccc(NC(=S)NC(=O)/C=C/c3ccccc3)cc2)n1,-1.71%
20,Cc1cc(NS(=O)(=O)c2ccc(NC(=O)COc3ccccc3Cl)cc2)nc(C)n1,3.46%
21,O=C(CSc1nnc2c(n1)[nH]c1ccccc12)Nc1ccc(F)cc1,7.2%
22,CCOCc1ccc(C(=O)N2CCC(c3cccc(Nc4ncc(C)s4)n3)CC2)cc1,29.5%

row,Compound,relative growth recovery
1,Cc1csc(Nc2cccc(C3CN(C(=O)CCC4CCCC4)CCO3)n2)n1 (centres undefined),21%
2,O=C(CCCOc1ccc(Cl)cc1)Nc1ccc(S(=O)(=O)Nc2ncccn2)cc1,0.13%
3,Cc1cccc(Nc2nc(-c3sc(NC(=O)c4ccccc4)nc3C)cs2)n1,121%
4,O=C(O)CCOCCNc1cccc2c1C(=O)N(C1CCC(=O)NC1=O)C2=O (centres undefined),-5.19%
5,Cc1csc(Nc2cccc(C3CN(C(=O)Cn4nc(C)ccc4=O)CCO3)n2)n1 (centres undefined),1.32%
6,COc1cc(NS(=O)(=O)c2ccc(NC(=O)C3CC3)cc2)nc(OC)n1,-1.71%
7,COc1ccc(C(=O)Nc2ccc(S(=O)(=O)Nc3ccccn3)cc2)cc1,-5.12%
8,CCCCCOC(=O)c1ccc(N2C(=O)c3ccc(Oc4ccc(N)cc4)cc3C2=O)cc1,1.57%
9,Cc1cccc(C)c1OCC(=O)Nc1ccc(S(=O)(=O)Nc2ncccn2)cc1,1.77%
10,Cc1ccnc(Nc2nc(-c3sc(NC(=O)c4ccccc4)nc3C)cs2)c1,111%
11,Cc1cc(C)c(S(=O)(=O)Nc2ccc(S(=O)(=O)Nc3ncccn3)cc2)c(C)c1,6.84%
12,O=C(C1CCCCC1)N1CCC(Cc2cccc(Nc3nccs3)n2)CC1,4.47%
13,Cc1ccnc(NS(=O)(=O)c2ccc(NC(=O)c3ccc4c(c3)OCO4)cc2)n1,0.925%
14,COc1cc(NS(=O)(=O)c2ccc(NC(=O)c3ccc(Br)o3)cc2)nc(OC)n1,2.29%
15,COc1cc(NS(=O)(=O)c2ccc(NC(=O)COc3cccc(C)c3)cc2)nc(OC)n1,-18.6%
16,Cc1nc(Nc2cccc(C3CCN(C(=O)CCc4c(C)n[nH]c4C)CC3)n2)sc1C,26%
17,COCC(=O)N1CCCC1c1cccc(Nc2nc(C)cs2)n1 (centres undefined),-7.27%
18,CC(C)(C)C(=O)NC1(C(=O)N2CCC(c3cccc(Nc4ncc(Cl)s4)n3)CC2)CCCCC1,-18.6%
19,Cc1csc(Nc2cccc(C3CN(C(=O)CCn4ncc5ccccc54)CCO3)n2)n1 (centres undefined),18.8%
20,COc1ccc(Cl)c2c1[nH]c1nc(SCC(=O)Nc3ccc(Cl)cc3)nnc12,2.88%
